Results reported in PubChem BioAssay (NCI).
About 79,000 compounds went through this panel and 15% of them were active in at least one assay; those are over-represented in the sample as a whole. A number with no mark means an inactive call. Activity calls are given as the source filed them. No stated cut-off is given here; in the data, active means growth inhibition above about 70%; inactive means the rest.

Columns and labels:
[1] = NCI Yeast Anticancer Drug Screen. Data for the rad50 strain (AID 155);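 further: 0% = growth of vehicle-only cultures of the same strain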; conditions: S. cerevisiae rad50 strain growth inhibition, hits give high values
Outline: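 Readout: growth inhibition relative to vehicle-treated cultures. Compound exposure was carried out in a genetically defined yeast strain deficient in DNA damage repair.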

[2] = NCI Yeast Anticancer Drug Screen. Data for the mec2-1 strain (AID 157); conditions: S. cerevisiae mec2-1 strain, hits give high values
Outline: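 mec2-1 yeast strain, carrying an alteration in DNA damage repair or cell cycle control, was exposed to compounds; growth inhibition was measured relative to vehicle-treated controls.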

[3] = NCI Yeast Anticancer Drug Screen. Data for the sgs1 mgt1 strain (AID 161);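 further: 0% = growth of cultures given vehicle only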; conditions: S. cerevisiae sgs1 mgt1 strain, hits give high values
Outline: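 This yeast growth screen uses a strain with defined DNA-repair lesions; compound-treated growth is compared with vehicle-treated growth.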

[4] = NCI Yeast Anticancer Drug Screen. Data for the cln2 rad14 strain (AID 165);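 further: 0% = growth equal to vehicle treated cultures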; conditions: S. cerevisiae cln2 rad14 strain, hits give high values
Outline: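 Yeast carrying cln2 and rad14 alterations (cell cycle control and DNA damage repair) were exposed to compounds. Growth inhibition was measured against vehicle-treated controls.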

[5] = NCI Yeast Anticancer Drug Screen. Data for the bub3 strain (AID 167); conditions: S. cerevisiae bub3 mutant strain, hits give high values
Outline: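 Readout: yeast growth inhibition, expressed relative to vehicle-only wells. The test organism is a mutant strain from a panel with lesions in DNA repair or checkpoint genes.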

[6] = NCI Yeast Anticancer Drug Screen. Data for the mlh1 rad18 strain (AID 175); conditions: S. cerevisiae mlh1 rad18 strain growth inhibition, hits give high values
Outline: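 Growth inhibition of the yeast strain was measured after compound exposure and expressed relative to vehicle-treated controls. The strain carries defined defects in DNA damage repair.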

[7] = at 5.0 µM (retest, dose inferred, filed as 0.5)
[8] = at 50.0 µM (retest, dose inferred, filed as 5.0)

SMILES	growth inhibition [1, 7]	growth inhibition [1, 8]	growth inhibition ([1]; at 50.0 µM)	growth inhibition [2, 7]	growth inhibition [2, 8]	growth inhibition ([2]; at 50.0 µM)	growth inhibition [3, 7]	growth inhibition [3, 8]	growth inhibition [4, 7]	growth inhibition [4, 8]	growth inhibition [5, 7]	growth inhibition [5, 8]	growth inhibition [6, 7]	growth inhibition [6, 8]	growth inhibition ([6]; at 50.0 µM)	growth inhibition ([3]; at 50.0 µM)	growth inhibition ([4]; at 50.0 µM)	growth inhibition ([5]; at 50.0 µM)
Cc1cc(O)c(O)c(C(C)(C)CC(C)(C)C)c1	36%	87% (active)	91.3% (active)	38%	83% (active)	92.5% (active)	97% (active)	100% (active)	78% (active)	100% (active)	94% (active)	99% (active)	23%	73% (active)	91.2% (active)			
O=C1CCC2(C=C(Br)C(=O)C(Br)=C2)O1	42%	87% (active)	91.8% (active)	46%	96% (active)	93.5% (active)	92% (active)	99% (active)	91% (active)	99% (active)	92% (active)	100% (active)	31%	94% (active)	92.3% (active)			
O=C1C=CC2C3C(=O)N(c4ccccc4)C(=O)C3C1N2Cc1ccccc1 (stereo not drawn)	18%	48%		18%	58%		50%	70% (active)	21%	56%	24%	78% (active)	51%	79% (active)		69.2%	43.2%	61.9%
N#CC(c1ccccc1)C(c1ccccc1)c1ccccc1 (stereo not drawn)	13%	67%		9%	89% (active)		9%	92% (active)	20%	55%	13%	87% (active)	-24%	80% (active)				
CC1=CC[C@@H]2[C@@H](CC[C@@]2(C)O)C(C)(C)[C@H]1CC[C@@H]1[C@@]2(C)CC[C@@H](O)C(C)(C)O[C@@H]2CC[C@]1(C)O	12%	39%	62.9%	-8%	19%	38%			18%	19%	17%	33%	-2%	20%	12.6%		46%	45.8%
CN(C)c1ccc(SC#N)cc1	-4%	92% (active)		2%	85% (active)		-2%	86% (active)	3%	51%	16%	95% (active)	-20%	87% (active)				
O=C1C=CC(=O)N1c1cc(Cl)c(Cl)cc1Cl	32%	86% (active)	91.6% (active)	51%	98% (active)	27.1%	101% (active)	100% (active)	89% (active)	100% (active)	101% (active)	100% (active)	32%	99% (active)	91.5% (active)			
CCOC(=O)c1[nH]c(C#N)c(C(=O)OCC)c1C	6%	76% (active)	4.15%				3%	17%	1%	45%	3%	48%	4%	66%	10%	33.8%	12.6%	53.2%
COc1cc(-c2ccc(-[n+]3nc(-c4ccc([N+](=O)[O-])cc4)nn3-c3ccc([N+](=O)[O-])cc3)c(OC)c2)ccc1-[n+]1nc(-c2ccc([N+](=O)[O-])cc2)nn1-c1ccc([N+](=O)[O-])cc1	95% (active)	94% (active)	89.5% (active)				94% (active)	96% (active)			97% (active)	97% (active)	97% (active)	96% (active)	90% (active)	90.2% (active)		90.2% (active)
Nc1ncnc2c(C3OC(CO)C(O)C3O)c[nH]c12 (stereo not drawn)	26%	92% (active)		14%	92% (active)		35%	96% (active)	28%	82% (active)	45%	94% (active)	36%	94% (active)		89% (active)	88.2% (active)	71.1% (active)
Cc1onc(-c2ccccc2)c1C(=O)N/N=C/c1cc(Cl)cc(Cl)c1O	92% (active)	95% (active)	80.6% (active)	96% (active)	96% (active)	88.5% (active)			87% (active)	96% (active)	94% (active)	63%	96% (active)	94% (active)	85.2% (active)		84.5% (active)	87.8% (active)
N#CC(=C1SCS1)[N+](=O)[O-]	91% (active)	99% (active)	91.1% (active)				98% (active)	100% (active)	31%	99% (active)	95% (active)	99% (active)	98% (active)	99% (active)	92.7% (active)	92% (active)	92.2% (active)	89.9% (active)
CC(=O)Nc1ccc(/C=N/NC(=S)NCC(C)C)cc1	4%	10%		2%	3%		-1%	7%	11%	-8%	5%	9%	-1%	-4%				
CSC(SC)=C(C#N)C(=O)Nc1cccc(Cl)c1	78% (active)	97% (active)		62%	99% (active)		65%	99% (active)	39%	98% (active)	65%	99% (active)	56%	97% (active)				
CCCC(=O)c1ccc([N+](=O)[O-])o1	13%	98% (active)		7%	99% (active)		15%	99% (active)	4%	98% (active)	16%	100% (active)	1%	98% (active)				
CCC(=O)c1ccc([N+](=O)[O-])o1	12%	97% (active)		5%	99% (active)		13%	100% (active)	-6%	99% (active)	13%	100% (active)	3%	98% (active)				
CCC(C)(CC)c1ccc(O)cc1	14%	78% (active)		-1%	45%		-3%	77% (active)	-2%	23%	0%	44%	33%	76% (active)				
S=c1[nH]c(=S)c2[nH]c(=S)[nH]c2[nH]1	-1%	0%		2%	6%		5%	11%	-13%	-13%	6%	6%	-23%	-23%				
